Results: PubChem BioAssay (NCATS)
Results filed as inconclusive are left out. Active and inactive are the calls of the source. Calls follow the shape of the dose curve; as a rule, active = well fitted curve in the direction sought with a large enough effect; inconclusive = small, poorly fitted or top-dose-only effect, or another doubt; inactive = no such curve, though single readings can be large; an effect the other way counts as inactive or inconclusive. Where a SMILES comes first, the peptide text is derived from it.

Tests used:
MCC-13 = assay: qHTS assay to identify novel small-molecules to repurpose for Merkel cell carcinoma treatment (AID 1296009); conditions: MCC and control cell lines, CellTiter-Glo viability, 72 h; series mostly up to 46 µM; also: nearly all actives have a fitted effect of over 60% in size
How it was run: (§1)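 72 hr, 37 degree celsius; NPC 8-pt / MIPE 11-pt dose response; compound pinned in DMSO; CellTiter-Glo, 10 min RT, luminescence; normalized to no-cell and DMSO controls.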

MCC-26 = assay: as above; conditions: MCC and control cell lines, CellTiter-Glo viability, 72 h; series mostly up to 46 µM
How it was run: as §1

MKL-1 = assay: as above; conditions: MCC and control cell lines, CellTiter-Glo viability, 72 h; series mostly up to 46 µM
How it was run: as §1

MKL-2 = assay: as above; conditions: MCC and control cell lines, CellTiter-Glo viability, 72 h; series mostly up to 46 µM
How it was run: as §1

UISO = assay: as above; conditions: MCC and control cell lines, CellTiter-Glo viability, 72 h; series mostly up to 46 µM
How it was run: as §1

WaGa = assay: as above; conditions: MCC and control cell lines, CellTiter-Glo viability, 72 h; series mostly up to 46 µM
How it was run: as §1

C33A = assay: Primary qHTS to identify gynecologic anti-cancer compounds using libraries of approved drugs and bioactive compounds (AID 1345084); conditions: Gynecologic cancer cell panel viability, ATPlite luminescence, 48 h; series mostly up to 57.5 µM; also: nearly all actives have a fitted effect of over 55% in size
How it was run: (§2)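 Cells, 1,000 per well, were allowed to settle for 16 h at 37 C before compound addition. Five concentrations were tested for 48 h, and viability was read by ATPlite luminescence after 15 min at room temperature.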

CAOV3 = assay: as above; conditions: Gynecologic cancer cell panel viability, ATPlite luminescence, 48 h; series mostly up to 57.5 µM
How it was run: as §2

Measured: Potency

Cc1nc(C2CCCCC2)c(-c2ccc(S(N)(=O)=O)c(F)c2)o1
inactive: all assays above

CC1(C)S[C@@H]2[C@H](NC(=O)C(c3ccccc3)S(=O)(=O)O)C(=O)N2[C@H]1C(=O)O (stereo not given in full)
inactive: all assays above

Cc1ccc2c(Cl)cc(Cl)c(O)c2n1
inactive: all assays above

O=C1c2ccccc2CCc2ccccc21
inactive: all assays above

CC(=O)N[C@@H](CO)C(=O)N[C@@H](CC(=O)O)C(=O)N[C@@H](CCCCN)C(=O)N1CCC[C@H]1C(=O)O (Ac-SDKP-OH)
inactive: all assays above

CCCCCN(CCCOC)C(=O)C(CCC(=O)O)NC(=O)c1ccc(Cl)c(Cl)c1 (stereo not given)
inactive: all assays above

c1ccc2occc2c1
inactive: all assays above

O=C(COCCOCCOCC(=O)Nc1c(I)cc(I)c(C(=O)O)c1I)Nc1c(I)cc(I)c(C(=O)O)c1I
inactive: all assays above

CN=C(N)NC(=O)Nc1c(C)cccc1C
inactive: all assays above

CC(C(=O)O)c1ccc(/C=C2\CCCCC2=O)cc1 (stereo not given)
inactive: all assays above

C[C@H]1C[C@H](O)c2ccsc2S1(=O)=O
inactive: all assays above

O=C(O)CCCC[C@@H]1SC[C@@H]2NC(=O)N[C@@H]21
inactive: all assays above

Nc1c(I)cc(I)c(C(=O)N(CCC(=O)O)c2ccccc2)c1I
inactive: all assays above

O=[N+]([O-])c1nccn1CO[C@@H](CO)[C@H](O)CO
inactive: all assays above

Oc1ccccc1
inactive: all assays above

Cc1onc(-c2ccccc2)c1C(=O)Cl
inactive: all assays above

CCCCCCCCCCCCCCCCCCN(C)C
inactive: all assays above

CC(C)C(C)(C)C(C)(C)C(C)(C)S
inactive: all assays above

CN(C)CCOC1=Cc2ccccc2Sc2ccc(Cl)cc21
not listed: MKL-2 | WaGa
inactive: all other assays above
